A selection: hits, their analogues and other compounds. The true share with any hit is near 5.4%.
JMJD2C inh: inhibitors of GASC-1 histone demethylase, primary screen, biochemical, fluorescence, DELFIA europium; Lysine-specific demethylase 4C (Homo sapiens), Q9H3R0; GST-JMJD2C(1-420) H3K9me3 demethylation; inhibition, % at 2.35 µM; 330,000 tested, 0.069% active; AID 2099, 2009;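 active = more than half of a compound's replicate wells show inhibition beyond 50%, single wells judged on their own value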;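 also: signal counts dimethyl H3K9 product captured on neutravidin plate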
M18AAP inhibitor: PfM18AAP inhibitors, malaria aminopeptidase, primary screen, biochemical, QFRET, recombinant enzyme; M18 aspartyl aminopeptidase (Plasmodium falciparum 3D7); inhibition, % at 7.35 µM; 290,000 tested, 1.2% active; H-Glu-NHMec fluorogenic cleavage;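 active = inhibition above the campaign mean inhibition over all tested compounds plus 3 SD, cut at about 28% in these data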
SMARCA2 act: SMARCA2 (BRM) function activators, primary screen, cell-based, luminescence, high throughput; activation, % at 9.1 µM; MG213 cells, MMTV-luciferase reporter, dexamethasone, overnight; 370,000 tested, 1% active; in the data active = activation above about 7.8%
beta cell repl: inducers of MIN6 beta-cell proliferation, primary screen, ATP luminescence, uHTS | MIN6 cells proliferation, ATPlite luminescence, 48 h; cells starved in 0.2% serum; 100% = growth in 10% serum | proliferation, % at 10 µM | 330,000 tested, 0.29% active | AID 2380, 2010;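 active = compounds whose signal lies at least 3.5 SD above the mean of all wells on their plate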
ALR inh: inhibitors of human ALR sulfhydryl oxidase, primary screen, biochemical, H2O2 detection, HRP-luminol luminescence, single point. purified ALR, DTT oxidation. inhibition, % (concentration not given with the values). 290,000 tested, 3.8% active;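 active = mean replicate inhibition above about 79%, with every replicate also reaching it, limit read from the data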
Target sequence (P55789 whole entry, looked up): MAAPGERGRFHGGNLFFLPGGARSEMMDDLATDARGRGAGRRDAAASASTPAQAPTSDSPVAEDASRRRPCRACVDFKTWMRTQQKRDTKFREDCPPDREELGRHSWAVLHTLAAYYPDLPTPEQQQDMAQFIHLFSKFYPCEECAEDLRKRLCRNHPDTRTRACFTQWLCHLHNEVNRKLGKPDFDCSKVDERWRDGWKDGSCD
Granule exo inh: LAMP-1 surface exposure blockers, TALL-104 cells – cell-based, flow cytometry, MLPCN library, primary screen. TALL-104 LAMP-1 surface exposure; cells stimulated with thapsigargin and PMA. inhibition, % at 10 µM. 360,000 tested, 0.66% active. AID 651702, 2012;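 active = inhibition above about 55%, limit read from the data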
Hits are given with their value; 0 = inactive; - = no result given.

SMILES	JMJD2C inh	M18AAP inhibitor	SMARCA2 act	beta cell repl	ALR inh	Granule exo inh
O=C1NC(=Nc2ccc(Cl)cc2)/C(=C/c2ccco2)S1	0	0	0	0	87	0
CCC(C)Nc1nc2c(c(=O)n(C)c(=O)n2C)n1Cc1cccc(C)c1 (configuration not stated)	0	0	0	0	97	0
C[C@@H]1CN([C@@H](C)CO)C(=O)c2cc(NS(=O)(=O)c3ccc(F)cc3)ccc2O[C@@H](C)CCCCO[C@H]1CN(C)C(=O)NC1CCCCC1	-	-	0	-	-	0
NNC(=O)c1sc2nc(N3CCOCC3)c3c(c2c1N)CCCC3	0	0	0	0	0	0
O=C(CSc1c2c(nc3cc(Cl)ccc13)CCCC2)NCCCN1CCOCC1	0	0	0	0	97.1	0
Cc1nn(-c2ccccc2)nc1C(=O)Nc1ccccc1C(=O)NCC1CC1	-	-	0	-	-	-
COc1ccc(Nc2cnn(-c3nc4ccccc4s3)c(=O)c2Cl)cc1	0	0	12	-	0	0
Cc1cc(N)ccc1NC(=O)c1ccccc1	0	0	0	0	98	0
O=C(CN1N=C(c2ccccc2)CCC1=O)NCCN1CCc2ccccc2C1	0	0	0	4.6	0	0
CC1CCCC(C)N1C(=O)c1ccccc1 (configuration not stated)	-	-	0	-	-	-
Cc1cc(/C=N/NC(N)=S)c(O)c(/C=N/NC(N)=S)c1	0	44.8	0	0	-	0
CN(C(=O)COC(=O)c1ccccc1Nc1ccccc1)C1CCS(=O)(=O)C1 (configuration not stated)	0	0	0	0	98.6	0
CSC1=C(C#N)C(=O)NC(c2ccccc2O)S1 (configuration not stated)	0	0	0	0	98.3	0
O=C(N/N=C/c1ccccc1)c1ccco1	0	0	0	0	0	0
COC(=O)[C@]12C[C@H](CC(=O)NCCC(C)C)C(=O)N(Cc3ccco3)C1=C[C@H](C(C)(C)C)O[C@@H]2C	-	-	0	-	-	-
COC(=O)c1ccc(CSC(=N)N)o1	0	0	0	0	-	0
O=C(O)c1cccc(Nc2ncnc3ccccc23)c1	0	0	0	0	0	0
CCOC(=O)c1c(NC(C)=O)sc2c(OCCN(CC)CC)c(Br)ccc12	0	0	0	0	0	0
O[C@H](COc1cccc(Br)c1)CN1CCC(C(O)(c2ccccc2)c2ccccc2)CC1	-	-	0	-	-	-
Cc1ccc(NC(=O)CSc2nccn2Cc2ccco2)cc1	0	0	0	0	89.4	0
CC(=O)Nc1ccc(SCC(=O)Nc2sccc2C#N)cc1	0	0	0	0	98.8	0
Nn1c(SCC(=O)Nc2ccccc2-c2ccccc2)nnc1-c1cc(-c2ccc(F)cc2)n[nH]1	-	-	0	-	-	-
Cc1cc(C(=O)N2CCN(S(=O)(=O)c3ccccc3C#N)CC2)c(C)o1	0	-	0	0	-	0
CCc1c(-c2cccc(F)c2)ncn1CCc1ccccc1OC	-	-	0	-	-	-
COc1ccc(S[C@]2(C(=O)N3CCN(c4ncccn4)CC3)CC(=O)N(c3ccsc3)[C@@H]2c2ccc(OC)cc2)cc1	-	-	0	-	-	-
SMILES	JMJD2C inh	M18AAP inhibitor	SMARCA2 act	beta cell repl	ALR inh	Granule exo inh
CCN(Cc1ccccc1)C(=O)CCCN1C(=O)COc2ccc(C)cc21	-	-	0	-	-	-
COC(=O)[C@@H](N[C@H](/C=C/c1ccccc1)[C@@H](O)Cc1ccccc1)c1ccccc1	-	-	0	-	-	-
COc1ccc2c(c1)Sc1ccccc1N2CCN(C)C	0	0	-	0	98.2	0
Oc1ccc(Br)cc1-c1cc(-c2ccc(Cl)cc2)n[nH]1	0	0	0	0	0	0
Fc1ccccc1-c1n[nH]c(=S)n1CC1CCCO1 (configuration not stated)	0	32	0	0	0	0
O=C(NC(=S)NNC(=O)c1ccccc1F)c1cccnc1	0	29	0	0	0	0
COc1cc2c(cc1OC)-c1cc(Nc3ccc(F)cc3)nc(=O)n1CC2	0	0	0	0	0	0
CCN(C=NC1=NN(c2cccc(C(F)(F)F)c2)CC1)CC	0	0	0	0	94	0
NC(=O)c1cccc(N=Cc2cc(Cl)cc(Cl)c2O)c1	0	0	0	-	-	0
CCC(C)NC(=O)c1ccc2c(SCC(=O)O)c3c(nc2c1)CCCC3 (configuration not stated)	0	0	0	0	97.4	0
COCC(C)N=C1NN=C(c2ccc(NC(C)=O)cc2)CS1 (configuration not stated)	0	0	0	0	98	0
O=C(/C=C/c1ccccc1)NCC(=O)N/N=C/c1ccco1	0	0	0	0	0	76.2
COc1ccc(C(=O)CCC(=O)N2CCN(c3ccccc3)CC2)cc1	0	0	0	0	-	0
COC(=O)c1ccc(C)cc1	-	-	0	0	-	0
O=C(O)C(=Cc1cccc([N+](=O)[O-])c1)c1ccccc1	-	-	0	-	-	0
CCn1cc(/C=N\NC(=O)c2ccc(F)cc2)cn1	0	0	0	0	98	0
N=c1c(C(=O)NCc2ccco2)cc2c(=O)n3ccccc3nc2n1Cc1ccc(Cl)cc1	0	0	0	0	0	64
CCCCC(CCC(=O)O)(C(=O)OCC)c1csc(Nc2ccc(C)cc2)n1 (configuration not stated)	0	0	0	0	99	0
O=C(CSCc1ccccc1)Nc1ccc(S(=O)(=O)Nc2ncccn2)cc1	0	0	0	0	98	0
COc1ccc(CN2C(=O)C3C4C=CC(C4)C3C2=O)cc1 (configuration not stated)	0	0	0	0	100	0
CC(C)(C)C(=O)CSc1ncnc2sc3c(c12)CCC3	0	0	0	0	0	0
CC(=O)C1=C(C)OC(N)=C(C#N)C1c1ccncc1 (configuration not stated)	0	0	0	0	0	0
COc1ccc(NC(=S)NC(=O)c2cccnc2)cc1	0	0	0	0	0	0
CCN(CCCNC(=O)CN1C(=O)COc2ccccc21)c1ccccc1	0	0	0	0	99	0
CCOC(=O)c1cccc(NC(=O)CN(C)S(=O)(=O)c2cc3ccccc3s2)c1	-	-	0	-	-	-
COCCN1C(=O)[C@H]2C[C@@]13O[C@H](c1ccccn1)N=C3CC1c3ccccc3C[C@@]12C (some centres not stated)	-	-	0	-	-	-
COc1cccc(NC(=S)NNC(=O)Cn2nc(C(F)F)cc2C(F)F)c1	0	0	0	0	84	0
O=C(Cc1ccccc1)Nc1ccc(SC(F)F)cc1	0	0	0	0	0	0

Screens deposited in PubChem by several laboratories.
